# TDP1 cell noCPT = qHTS for Inhibitors of human tyrosyl-DNA phosphodiesterase 1 (TDP1): qHTS in cells in absence of CPT; DT40 Tdp1-/- hTDP1 cells, no CPT, ATP luminescence, 48 h; Potency, µM (doses to about 46.2 µM), for inactives: at the highest dose activity change, negative = growth inhibition, hits mostly inhibitors; actives 15% (n = 420,000); further: potency means the concentration at half of the fitted maximal effect; on the % scale 0 is the no-effect control and ±100 the full control effect; nearly all actives have a fitted effect of over 55% in size
#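 A cellular qHTS used chicken DT40 cells lacking endogenous Tdp1 but carrying stably transfected human TDP1. Compounds were applied without camptothecin, and cell growth kinetics were judged by ATP-dependent luminescence after ≥48 hr.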
# D3 antag = D3 dopamine receptor (human) antagonism; max response, negative = inhibition, %; actives 2.5% (n = 360,000); D3R cells, DiscoveRx beta-arrestin luminescence, antagonist mode; active compounds read low; AID 652054; in the data active means max response below about -50%; inconclusive means no clear call, values can overlap the other calls; further: on the % scale 0 is the no-effect control and ±100 the full control effect
# Target sequence (P35462 whole entry, looked up): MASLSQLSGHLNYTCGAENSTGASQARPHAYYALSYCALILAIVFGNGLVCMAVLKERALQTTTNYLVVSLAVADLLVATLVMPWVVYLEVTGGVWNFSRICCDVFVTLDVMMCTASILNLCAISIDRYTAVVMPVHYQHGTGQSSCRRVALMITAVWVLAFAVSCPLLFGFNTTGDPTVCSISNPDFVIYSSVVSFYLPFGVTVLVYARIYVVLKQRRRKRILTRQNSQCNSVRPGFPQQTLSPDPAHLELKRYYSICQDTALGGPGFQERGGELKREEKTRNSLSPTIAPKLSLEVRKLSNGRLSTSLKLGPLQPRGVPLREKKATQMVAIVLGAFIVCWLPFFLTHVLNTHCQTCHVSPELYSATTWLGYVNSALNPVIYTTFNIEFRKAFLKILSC
#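 Cells plated overnight at 1500 cells/well, then exposed to library compounds with dopamine controls for 90 minutes at 37 degrees C. DiscoveRx reagent added for 30–60 minutes at room temperature; luminescence read, quantitative HTS format.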
# D3 ag = activates the human D3 dopamine receptor | D3R DiscoveRx beta-arrestin cells, luminescence, 90 min | P35462 | max activation, % | AID 652048 | actives 0.58% (n = 410,000); in the data active means max activation above about 30%; further: 0% is about no effect
#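 Cells at 1500/well, incubated overnight, then treated with pinned compounds (dopamine as control) for 90 min at 37 degrees C. DiscoveRx reagent added for 30 - 60 minutes at room temperature; luminescence read.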
# ClpP mod = qHTS Assay for Activators of ClpP; ATP-dependent Clp protease proteolytic subunit (Bacillus subtilis (strain 168)), P80244; purified B. subtilis ClpP, FRET peptide cleavage, 20 min; Potency, µM (titrated, usually from 57.5 µM), for inactives: at the highest dose activity change, negative = active; actives 1.9% (n = 340,000); AID 651965, 2013; active means well fitted falling curve with a large enough effect; inconclusive means small, poorly fitted or top-dose-only effect; inactive means no such curve, though single readings can be large or run the other way; further: potency means the concentration at half of the fitted maximal effect; the source files actives as falling curves though it sought activators and does not explain the sign; nearly all actives have a fitted effect of over 65% in size
# Target sequence (P80244 whole entry, looked up): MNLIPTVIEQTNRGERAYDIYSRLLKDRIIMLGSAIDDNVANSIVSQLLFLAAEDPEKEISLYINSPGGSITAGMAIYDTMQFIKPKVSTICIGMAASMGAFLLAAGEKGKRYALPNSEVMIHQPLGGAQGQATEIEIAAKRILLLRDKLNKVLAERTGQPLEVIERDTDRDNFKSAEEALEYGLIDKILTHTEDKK
#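 ClpP 10 microg/mL final, pH 8 Tris/KCl buffer with BSA, glycerol, Tween-20; compound pinned in; FRET-FV substrate; RT 20 min; Ex320/Em430; ΔFRET vs ADEP 5.8 microM, DMSO, no enzyme.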
# TDP1 cell CPT = growth inhibition of DT40 Tdp1-/-;hTDP1 cells with camptothecin (screen for TDP1 inhibitors). chicken DT40 Tdp1-/-;hTDP1 cells + 20 nM CPT, ATP luminescence, 48 h. Potency, µM (highest dose often 46.2 µM), inactives show at the highest dose activity change, negative = growth inhibition, usual class: inhibitors. actives 12% (n = 420,000). AID 686979; further: potency means the concentration at half of the fitted maximal effect; on the % scale 0 is the no-effect control and ±100 the full control effect; nearly all actives have a fitted effect of over 55% in size
#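 Cell growth measured by CellTiter-Glo luminescence after a minimum 48 h, 37 C compound exposure with 20 nM CPT in Tdp1-knockout DT40 cells stably expressing hTDP1, seeded 400/well; qHTS titration format.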
# IL1B secr inh = inhibitors of inflammasome signaling (IL-1 beta secretion). THP-1 LPS/ATP IL-1B secretion, AlphaLISA, 16 h; active compounds read low. actives 4.7% (n = 360,000). activity change, % at 57.5 µM; in the data active means activity change below about -50%; inconclusive means mostly about -30% to -49%; further: on the % scale 0 is the no-effect control and ±100 the full control effect
#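 THP-1 cells pretreated 1 hr with compounds (up to 57.5 uM final), then stimulated with LPS (250 ng/mL final) plus ATP (1.25 mM final); secreted IL-1B measured by AlphaLISA after 16 hr, decreased signal indicating inhibition.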
# An asterisk follows results filed as active; ? = inconclusive; nt = no result given; [ ] = another dose, or the depositor's remark. The list is not random: actives were taken first. Their share in the collection is about 21%. Unless noted, the call rests on the fitted dose curve; in most records, active means well fitted inhibition curve with a large enough effect; inconclusive means small, poorly fitted or top-dose-only effect; inactive means flat fitted curve, though single readings scatter.
SMILES,TDP1 cell noCPT,D3 antag,D3 ag,ClpP mod,TDP1 cell CPT,IL1B secr inh
Cc1cc(C(=O)N/N=C/c2ccc[nH]2)no1,18µM*,5,5,-4%,?,-8
CCOC(=O)c1oc2c(c1C)-c1nn(Cc3cccc(Cl)c3)cc1CC2,-25%,nt,2,4%,?,nt
Cc1cccc(-n2c(C)cc(/C=N/n3cnnc3)c2C)c1,?,30,-2,-2%,23µM*,-12
Cc1ccc(NC(=O)CCc2nnc3ccc(N4CCC5(CC4)OCCO5)nn23)nc1,-3%,-4,3,0%,-13%,-6
CCNC(=O)COC(=O)c1cc(C)n(-c2ccccc2)c1C,-24%,8,3,nt,-28%,7
CCN(CC)CCNC(=O)c1sc2nc(C)cc(C)c2c1-n1cccc1,?,nt,4,1%,?,nt
O=C(Cn1ccc2ccccc2c1=O)NCCC(=O)N1CCN(c2cccc(C(F)(F)F)c2)CC1,16µM*,28,0,-10%,21µM*,-17
CCC1CCCCN1CCCNC(=O)Cn1nc(C)n2nc(-c3ccccc3)cc2c1=O (centres undefined),1%,-7,-3,-2%,-15%,?
COc1ccc(CCN2CC(C(=O)N(C)C3CCOCC3)CCC2=O)cc1 (centres undefined),4%,-12,-9,0%,-6%,?
CCOc1ccccc1CNC(=O)c1ccc(CS(=O)Cc2cccc(Cl)c2)o1 (centres undefined),21µM*,nt,11,2%,?,nt
CCc1ccc(OC2=NS(=O)(=O)c3ccccc32)cc1,-3%,0,-3,-4%,-2%,36
COc1ccc(-c2nc(C#N)c(NCc3ccco3)o2)cc1,16µM*,0,-1,4%,?,-27
COc1ccc(NC(=O)CS(=O)c2ccc(Br)cc2)cc1 (centres undefined),16%,16,4,1%,-7%,-15
COc1ccc(NC(=O)C[C@H]2C(=O)N(c3ccc(OC)cc3)C[C@@H]2c2ccc(Br)cc2)cc1,23µM*,-2,4,-2%,?,-26
Cc1ccc(-n2ccnc(NCc3ccccc3)c2=O)cc1C,?,nt,-1,-10%,?,nt
COc1cc(OC)cc(C(=O)NC(C(=O)NNC(=O)CN(C)S(=O)(=O)c2ccc(C)cc2)C(C)C)c1 (centres undefined),?,9,3,0%,6%,-2
Cc1ccc(C(=O)Nc2nnc(NC(=S)Nc3ccccc3)s2)cc1,21µM*,?,-1,-1%,?,-20
Cc1ccc(N2CC(C(=O)Nc3ccc(Br)cc3)CC2=O)cc1 (centres undefined),-28%,nt,-4,-2%,-30%,nt
COc1ccc(CCN(C)Cc2cc(-c3cncnc3)ccc2O)cc1OC,-18%,nt,nt,nt,0%[9.04 µM],nt
CC(C)OC(=O)/C=C1\C[C@@H](c2ccccc2C(F)(F)F)O[C@@H](c2ccccc2C(F)(F)F)O1,21µM*,-14,-21,-3%,?,29
Cc1cc2nc(C3CCN(C(=S)NCC(C)C)CC3)[nH]c2cc1C,-5%,1,3,-3%,?,-5
CC(=O)C1=C(O)C(=CC=Cc2ccccc2)OC1=O,16µM*,?,-1,-27%,?,-2
O=C(NCc1ccco1)c1ccc(Cl)cc1[N+](=O)[O-],-18%,-10,-4,1%,-4%,-12
Cn1c(=O)c2[nH]c(CCCCCCCc3nc4ccccc4[nH]3)nc2n(C)c1=O,13µM*,7,2,-1%,23µM*,-19
O=C(CN1CCOCC1)N1CCN(S(=O)(=O)c2ccccc2)C1c1ccccc1 (centres undefined),-16%,8,-4,-1%,-20%,17
SMILES,TDP1 cell noCPT,D3 antag,D3 ag,ClpP mod,TDP1 cell CPT,IL1B secr inh
O=C(CSc1nnnn1-c1ccc2c(c1)OCCO2)N1CCN(C(=O)c2ccco2)CC1,?,-14,-11,-3%,-1%,5
Brc1ccc2c(c1)OCCOCCOc1cc(Br)ccc1OCCOCCOCCO2,2.9µM*,-11,20,-1%,5.2µM*,-56*
O=C1C(Cl)=C(N2CCCC2)C(=O)N1c1ccccc1F,9%,2,-2,1%,-14%,24
CCCSCCCNC(=O)c1ccc2c(c1)sc1nc(-c3ccc(OCC)cc3)cn12,?,nt,15,?,?,nt
O=C(Nc1ccc(O)cc1)c1ccc(C(=O)c2ccccc2)o1,20µM*,?,-6,2%,25µM*,-17
OCC1(CCOc2ccccc2)CCN(Cc2ccc3cccc(F)c3n2)CC1,?,-87*,-14,nt,-6%,?
COc1ccc(N2CCN(CCCNC(=O)c3ccc4nc(Cc5ccccc5)oc4c3)CC2)cc1,6.5µM*,nt,4,-3%,6.5µM*,nt
CC1CCCC(NC(=O)C2CCN(S(=O)(=O)N3CCCCCC3)CC2)C1C (centres undefined),23µM*,0,4,2%,?,-4
COc1cc2nc(N3CCCN(C)CC3)nc(NC3CCOCC3)c2cc1OC,7.1µM*,nt,nt,4%,11µM*,nt
CC(OC(=O)CCN=C1NS(=O)(=O)c2ccccc21)C(=O)Nc1ccc(N(C)C)cc1 (centres undefined),-13%,32,1,-1%,3%,-6
CN1CCN(NC(=O)Nc2ccc(Br)cc2Cl)CC1,-4%,3,0,1%,-8%,-50*
CNC(=S)N1CCN(c2ccc(Cl)c(Cl)c2)CC1,16µM*,-13,-8,2%,23µM*,-58*
COc1ccc(CCN2C(=O)C=CC2=O)cc1OC,1.3µM*,?,-10,1%,0.82µM*,-115*
Cc1ccc(-n2c(CNc3ccc(F)cc3)nnc2SCC(=O)NCc2ccco2)cc1,?,-13,1,0%,16µM*,-23
COc1cc(CNCCCN2CCOCC2)ccc1OCC(=O)Nc1cccc(C(F)(F)F)c1,?,?,-3,-2%,?,?

# Source: PubChem
